Measured values as given in the antibiotic and cytotoxicity screens of Wong et al. (2023).
The whole screen tested about 39,000 compounds, of which about 3,300 (8.5%) were called active. This excerpt belongs to a sample that is enriched for actives.

The molecules below were run on HepG2 (assay: cytotoxicity call (relative viability < 0.9)). Details: 10 µM.

SMILES | cytotoxicity call
CCS(=O)(=O)N1C[C@]2(CN(Cc3ccc4c(c3)OCO4)[C@H](CO)c3c2c2ccc(cc2n3C)OC)C1 | inactive
CC(C)NC(=O)Nc1ccc2c(c1)CC(=O)N([C@H](C)CO)C[C@@H](C)[C@H](CN(C)Cc1ccc(C(=O)O)cc1)O2 | inactive
C[C@@H]1CN([C@H](C)CO)C(=O)c2cc(NC(=O)CCC(F)(F)F)ccc2O[C@@H]1CN(C)Cc1ccc(Oc2ccccc2)cc1 | inactive
COc1ccc(C#Cc2ccc3c(c2)O[C@H](CN(C)C(C)=O)[C@@H](C)CN([C@@H](C)CO)S3(=O)=O)cc1 | inactive
O=C(C[C@H]1C[C@@H]2c3cc(NC(=O)c4ccc5c(c4)OCO5)ccc3O[C@@H]2[C@@H](CO)O1)NCC(F)(F)F | inactive
Cc1ccc(S(=O)(=O)N(C)C[C@@H]2OCCCC[C@H](C)Oc3ccc(NC(=O)NC4CCCCC4)cc3C(=O)N([C@@H](C)CO)C[C@H]2C)cc1 | active
Cc1ccc(S(=O)(=O)Nc2ccc3c(c2)CC(=O)N([C@@H](C)CO)C[C@@H](C)[C@H](CN(C)Cc2ccc(Oc4ccccc4)cc2)O3)cc1 | inactive
C[C@H](CO)N1C[C@H](C)[C@H](CN(C)Cc2ccc(Cl)c(Cl)c2)Oc2c(NC(=O)Nc3cccc4ccccc34)cccc2C1=O | inactive
C[C@H]1CN([C@@H](C)CO)C(=O)c2cc(C#Cc3ccc(F)cc3)cnc2O[C@@H]1CN(C)Cc1ccccn1 | inactive
C[C@H]1CCCCO[C@@H](CN(C)S(=O)(=O)c2ccc(Cl)cc2)[C@@H](C)CN([C@@H](C)CO)C(=O)c2cc(NS(=O)(=O)c3ccccc3)ccc2O1 | inactive
Cc1noc(C)c1NC(=O)Nc1ccc2c(c1)C(=O)N([C@H](C)CO)C[C@@H](C)[C@H](CN(C)Cc1ccc(C(F)(F)F)cc1)OCCCC[C@@H](C)O2 | inactive
Cc1ccc(S(=O)(=O)N(C)C[C@@H]2Oc3ccc(NC(=O)Nc4ccc(C(F)(F)F)cc4)cc3C(=O)N([C@@H](C)CO)C[C@H]2C)cc1 | active
C[C@H](CO)N1C[C@H](C)[C@H](CN(C)Cc2ccc(-c3ccccc3)cc2)Oc2ccc(NS(=O)(=O)c3ccc(Cl)cc3)cc2CC1=O | inactive
COc1ccc(S(=O)(=O)N(C)C[C@@H]2OCCCC[C@H](C)Oc3ccc(NS(=O)(=O)c4cn(C)cn4)cc3C(=O)N([C@H](C)CO)C[C@@H]2C)cc1 | inactive
COCCNC(=O)C[C@@H]1CC[C@@H]2[C@H](COc3ccc(NS(=O)(=O)c4ccc(Cl)cc4)cc3C(=O)N2C)O1 | inactive
CCS(=O)(=O)N1CC[C@]2(CC1)CN([C@H](CO)c1c2c2ccc(cc2n1C)OC)C(=O)Nc1c(noc1C)C | inactive
C[C@H](CO)N1C[C@H](C)[C@@H](CN(C)C(=O)NC2CCCCC2)Oc2c(NC(=O)Nc3ccc(C(F)(F)F)cc3)cccc2C1=O | active
C[C@H]1CN([C@@H](C)CO)C(=O)c2cccc(NC(=O)c3ccc(-c4nccs4)cc3)c2O[C@H]1CN(C)S(=O)(=O)c1ccc(Cl)cc1 | inactive
COc1ccc(S(=O)(=O)Nc2ccc3c(c2)C(=O)N([C@H](C)CO)C[C@@H](C)[C@H](CN(C)C(=O)CCC(F)(F)F)OCCCC[C@@H](C)O3)cc1 | inactive
COc1ccc(NC(=O)O[C@H]2[C@H](OC(=O)Nc3ccccc3-c3ccccc3)[C@H](OC(=O)Nc3ccccc3-c3ccccc3)[C@@H](OC)O[C@@H]2CO)cc1 | inactive
COc1ccc(CN(C)C[C@@H]2OCCCC[C@H](C)Oc3ccc(NC(=O)Nc4ccccc4)cc3C(=O)N([C@@H](C)CO)C[C@H]2C)cc1 | inactive
CO[C@H]1CN(C)C(=O)c2cc(NC(=O)Nc3cccc(F)c3)ccc2OC[C@H](C)N(C(=O)Nc2c(C)noc2C)C[C@H]1C | inactive

SMILES | cytotoxicity call
C[C@H](CO)N1C[C@H](C)[C@H](CN(C)S(=O)(=O)c2cccs2)Oc2ccc(NC(=O)Cn3cnnn3)cc2C1=O | inactive
CC(C)NC(=O)Nc1ccc2c(c1)C(=O)N([C@H](C)CO)C[C@H](C)[C@@H](CN(C)Cc1ccc(C(F)(F)F)cc1)OCCCC[C@@H](C)O2 | inactive
C[C@@H]1CN([C@@H](C)CO)C(=O)Cc2cc(NC(=O)Cc3cn(C)c4ccccc34)ccc2O[C@H]1CN(C)Cc1ccc(Cl)c(Cl)c1 | inactive
CC1NC(=O)C2CCCN2C(=O)C(CC(N)=O)NC(=O)C2CSSCC(N)C(=O)NC3CSSCC(NC1=O)C(=O)NC(C(C)O)C(=O)NCC(=O)NC(C(=O)NC(Cc1ccc(O)cc1)C(=O)O)CSSCC(NC(=O)C(Cc1ccc(O)cc1)NC(=O)C(CCC(=O)O)NC3=O)C(=O)N2 (stereo not drawn) | inactive
COc1ccc(S(=O)(=O)N[C@@H]2CC[C@@H](CC(=O)N3CCC(Cc4ccccc4)CC3)O[C@@H]2CO)cc1 | inactive
O=C1/C(=C/c2cccs2)CCC/C1=C\c1cccs1 | inactive
C[C@@H]1CN([C@@H](C)CO)C(=O)c2ccccc2-c2ccccc2CO[C@H]1CN(C)Cc1ccccc1C(F)(F)F | inactive
O=C1CNCCN1C1CCCC1 | inactive
CCCC#Cc1ccc2c(c1)O[C@H](CN(C)S(=O)(=O)c1cccc(OC)c1)[C@H](C)CN([C@@H](C)CO)S2(=O)=O | inactive
C[C@H]1CN([C@@H](C)CO)C(=O)c2cccc(NS(=O)(=O)c3ccc(F)cc3)c2O[C@@H]1CN(C)Cc1ccc(-c2ccccc2)cc1 | inactive
C[C@@H]1CCCCO[C@@H](CN(C)S(=O)(=O)c2cccs2)[C@@H](C)CN([C@@H](C)CO)C(=O)c2cc(NC(=O)NC3CCCCC3)ccc2O1 | inactive
C[C@H]1CN([C@@H](C)CO)S(=O)(=O)c2ccc(-c3cccc(C#N)c3)cc2O[C@@H]1CN(C)C(=O)c1ccncc1 | inactive
C[C@@H]1CCCCO[C@@H](CN(C)S(=O)(=O)c2cn(C)cn2)[C@H](C)CN([C@@H](C)CO)C(=O)c2cc(NS(=O)(=O)c3cn(C)cn3)ccc2O1 | inactive
C[C@@H]1CN([C@@H](C)CO)C(=O)c2cccc(NC(=O)Nc3ccc(C(F)(F)F)cc3)c2O[C@@H]1CN(C)Cc1ccc(Cl)c(Cl)c1 | active
C[C@@H]1CN([C@H](C)CO)C(=O)c2cccc(NC(=O)c3ccc(-c4nccs4)cc3)c2O[C@@H]1CN(C)Cc1ccc(C(=O)O)cc1 | inactive
C[C@@H]1CN([C@H](C)CO)C(=O)c2c(c3ccccc3n2C)-c2ccccc2CO[C@H]1CN(C)Cc1ccccc1C(F)(F)F | active
CC/C(=C\C(=N\O)C(N)=O)[C@@H](C)[N+](=O)[O-] | inactive
O=C(O)c1ccnc(C(=O)O)c1 | inactive
CCOC(=O)Cc1csc(/C(=N/O)C(N)=O)n1 | inactive
COc1ccc(NC(=O)Nc2ccc3c(c2)CC(=O)N([C@H](C)CO)C[C@H](C)[C@H](CN(C)Cc2ccc(Oc4ccccc4)cc2)O3)cc1 | active
Cc1noc(C)c1S(=O)(=O)Nc1ccc2c(c1)CC(=O)N([C@H](C)CO)C[C@H](C)[C@H](CN(C)Cc1ccncc1)O2 | inactive
C[C@@H]1CCCCO[C@H](CN(C)CC2CC2)[C@H](C)CN([C@@H](C)CO)C(=O)c2cc(NC(=O)Nc3ccc(F)cc3)ccc2O1 | inactive

SMILES | cytotoxicity call
Nc1nc(=O)c2c([nH]1)NC[C@H](CNc1ccc(C(=O)N[C@@H](CCC(=O)O)C(=O)O)cc1)N2C=O | inactive
O=C(C[C@@H]1CC[C@H](NC(=O)c2ccc(F)cc2)[C@@H](CO)O1)NCc1ccncn1 | inactive
C[C@@H]1CN([C@@H](C)CO)C(=O)c2cc(NC(=O)Cc3ccccc3)ccc2O[C@@H](C)CCCCO[C@H]1CN(C)CC1CCCCC1 | active
COCC(=O)Nc1ccc2c(c1)C(=O)N(C)C[C@@H](OC)[C@@H](C)CN(Cc1ccccc1OC)[C@H](C)CO2 | inactive
COc1ccc(NC(=O)Nc2ccc3c(c2)C(=O)N([C@H](C)CO)C[C@H](C)[C@H](CN(C)Cc2ccccc2)OCCCC[C@H](C)O3)cc1 | active
NCCCC[C@@H]1NC(=O)[C@H]2C[C@@H](C(=O)NCc3ccc(F)cc3)[C@@H](c3cccc(OCCO)c3)N2C1=O | inactive
COc1ccc(S(=O)(=O)Nc2ccc3c(c2)CC(=O)N([C@H](C)CO)C[C@H](C)[C@H](CN(C)S(=O)(=O)c2cn(C)cn2)O3)cc1 | inactive
COCC#Cc1ccc2c(c1)O[C@@H](CN(C)S(=O)(=O)c1ccc(C)cc1)[C@@H](C)CN([C@@H](C)CO)S2(=O)=O | inactive
C=CCN1C(=O)[C@@]2(O[C@@H](CCO)[C@H]([Si](C)(C)c3ccc(OC)cc3)[C@H]2C)c2cc(N3C(=O)c4cccc5cccc3c45)ccc21 | active
Cc1noc(C)c1S(=O)(=O)Nc1ccc2c(c1)CC(=O)N([C@@H](C)CO)C[C@@H](C)[C@H](CN(C)S(=O)(=O)c1cccs1)O2 | inactive
O=c1[nH]snc1N1CCCCC1 | inactive
C#CC1(O)CCC2C3CCc4cc(OC5CCCC5)ccc4C3CCC21C (stereo not drawn) | inactive
COc1ccc(NC(=O)N(C)C[C@@H]2Oc3c(NC(=O)C4CC4)cccc3C(=O)N([C@@H](C)CO)C[C@H]2C)cc1 | inactive
CO[C@H]1CN(C)C(=O)c2cc(NS(C)(=O)=O)ccc2OC[C@@H](C)N(C(=O)C2CCOCC2)C[C@H]1C | inactive
[Fe+3].CC/1=C(CCC(=O)O)/C/2=C/c3[nH]c(c(c3CCC(=O)O)C)/C=C/3\N=C(/C=C/4\N=C(\C=C1/N2)C(=C4C)C=C)C(=C3C)C=C | active
COCC(=O)Nc1ccc2c(c1)C(=O)N(C)[C@@H]1CC[C@@H](CC(=O)NCc3ccc(OC)cc3)O[C@H]1CO2 | inactive
C[C@@H]1CN([C@@H](C)CO)C(=O)Cc2cc(NC(=O)C3CC3)ccc2O[C@H]1CN(C)S(=O)(=O)c1cccs1 | inactive
COc1ccc(-c2coc3cc(OC)ccc3c2=O)c(O)c1 | inactive
C[C@H](CO)N1C[C@H](C)[C@H](CN(C)S(C)(=O)=O)Oc2ncc(Br)cc2C1=O | inactive
C[C@H]1CN([C@@H](C)CO)C(=O)c2cc(NC(=O)Cn3cnnn3)ccc2O[C@H]1CN(C)S(=O)(=O)c1ccc(F)cc1 | inactive
Cc1ccc(S(=O)(=O)N(C)C[C@H]2Oc3ccc(NC(=O)Nc4cccc5ccccc45)cc3CC(=O)N([C@@H](C)CO)C[C@@H]2C)cc1 | inactive
C[C@@H]1CCCCO[C@@H](CN(C)S(=O)(=O)c2ccc(F)cc2)[C@@H](C)CN([C@@H](C)CO)C(=O)c2cc(NC(=O)Nc3ccc(F)cc3)ccc2O1 | active
